# Bioassay records as filed in PubChem.
# Tat export inh – blocks Tat-dependent protein export in E. coli; 340,000 compounds, 0.036% hits; E. coli MC4100 TorA-mCherry Tat export, fluorescence; inhibition, % at 10 µM; AID 488895;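 active means mean replicate inhibition at least 50% and at least half of replicates individually reaching 50%; inconclusive means only one of the two criteria met; inactive means neither criterion met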;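 further: exported cargo escapes ClpAP degradation while cytoplasmic cargo is degraded and loses fluorescence; 0% = median of neutral control wells and 100% = median of NaSCN control wells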
# Calb FLC – affects C. albicans growth with fluconazole; growth inhibition, % (concentration not given with the values); C. albicans CaCi-2 (fluconazole-resistant clinical isolate) + fluconazole, Alamar Blue growth, 48 h; 300,000 compounds, 0.57% hits;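 active means growth inhibition above about 58% in most replicates, limit read from the data, passing the limit was not always enough; inconclusive means exactly half the replicates above a set limit; inactive means most replicates below a set limit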;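 further: all wells also contain fluconazole at 8 µg/ml as a sub-toxic cotreatment; 0% = median of DMSO wells and 100% = median of geldanamycin control wells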
# AddAB inh – less growth of phage-infected E. coli with AddAB; E. coli expressing H. pylori AddAB, absorbance growth; inhibition, % at 11.9 µM; 330,000 compounds, 0.29% hits; in the data active means inhibition above about 12%;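 further: 0% = vehicle wells of infected cells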
# E coli growth-1 – blocks Escherichia coli growth; OD600, 23 h; active compounds read low; OD600 absorbance (concentration not given with the values); 330,000 compounds, 0.21% hits; AID 1053175;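 active means OD600 absorbance below the run mean of sample wells minus 3.6 SD, in any replicate, cut at about 0.56 in these data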
# phage Ecoli inh – E. coli growth loss with phage present | growth absorbance | inhibition, % at 11.9 µM | AID 651602 | 360,000 compounds, 0.26% hits; in the data active means inhibition above about 11%
# E coli growth-2 – bacterial growth inhibition, counter-screen for AddAB inhibitors; E. coli V3065 growth, OD600 absorbance, 18 h; inhibition, % at 11.9 µM; 330,000 compounds, 0.27% hits; AID 449728;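 active means inhibition above the campaign's mean inhibition across all tested compounds plus 3 SD, cut at about 9.9% in these data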;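 further: uninfected addAB+ strain grown without phage in ampicillin broth; 0% = DMSO wells and 100% = ciprofloxacin 0.95 µg/ml wells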
# AddAB conf – confirmation screen: growth loss of phage-infected E. coli expressing H. pylori AddAB; E. coli V3065 expressing H. pylori AddAB, T4 phage, OD; T4 phage with gene 2 nonsense mutations; inhibition, % at 11.9 µM; AID 488942; 880 compounds, 64% hits; shares compounds with AddAB inh;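 active means mean inhibition above a set limit taken from the earlier primary screen, cut at about 13% in these data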;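 further: higher means less bacterial growth since AddAB block lets phage replicate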
# RecBCD counter – reduces growth of phage-infected RecBCD+ E. coli, AddAB inhibitor counter-screen. E. coli V66 + mutant T4 phage, OD growth. shares compounds with AddAB inh. inhibition, % at 11.9 µM. 880 compounds, 73% hits. AID 488955;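 active means mean inhibition above the mean of solvent-only control wells plus 3 SD, cut at about 4% in these data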;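 further: optical density read after an 18 h incubation at 37 °C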
# Bact viability – counter-screen for AddAB inhibitors: inhibitors of bacterial viability; shares compounds with AddAB inh; absorbance (AddAB counterscreen); inhibition, % at 11.9 µM; 880 compounds, 35% hits; in the data active means inhibition above about 25%
# * hit, by the source's call; u = inconclusive; x = not tested or not shown. This is a sample that favours compounds with a hit; in the whole collection about 0.9% have one here.
SMILES,Tat export inh,Calb FLC,AddAB inh,E coli growth-1,phage Ecoli inh,E coli growth-2,AddAB conf,RecBCD counter,Bact viability
Cc1ccccc1OCC(=O)NN=C1CC(=O)CC(C)(C)C1,x,x,x,0.67,x,x,x,x,x
COc1ccc(C=Nn2c(N)nc(-c3ccccc3)c2-c2ccccc2)cc1,x,x,x,0.73,x,x,x,x,x
Cc1c(CCOC(=O)CC23CC4CC(CC(C4)C2)C3)sc[n+]1CC(=O)c1ccccc1,10,56,6,0.63,4,2,x,x,x
CCCc1[nH]nc2c1C1(C(=O)N(CC)c3ccccc31)C(C#N)=C(N)O2 (stereo not drawn),-5,-12,17*,0.7,x,26*,-4,-1,-4
CC(=NN=C(N)SC1CC(=O)N(c2ccc(Cl)cc2)C1=O)c1cccs1 (stereo not drawn),x,x,x,0.64,x,x,x,x,x
O=C(Nc1nc(-c2cccs2)c(C(=O)C(F)(F)F)s1)c1ccco1,1,2,99*,0.67,6,96*,-3,0,-1
Cc1noc(NS(=O)(=O)c2ccc(N/C=C/C(=O)c3cccnc3)cc2)c1C,-1,3,13*,0.66,2,8,0,3,1
c1ccc(-c2cccc(-c3ccccn3)n2)nc1,-10,100*,34*,0.54,x,35*,46*,36*,30*
O=C(Nc1nnc(C(F)(F)F)s1)c1ccc(Br)s1,-3,u,14*,0.62,4,9,4,6.7*,1
COc1cc(CNC(=O)c2ccc3oc(C(C)C)nc3c2)cc(OC)c1,-25,12,14*,0.61,11,9,7,6.4*,4
CCn1nnnc1SCC(=O)NCc1ccc2c(c1)OCO2,-1,-4,21*,0.77,1,13*,-5,-2,-5
CCN1/C(=C/C=C/c2oc3ccc(-c4ccccc4)cc3[n+]2CC)Oc2ccc(-c3ccccc3)cc21,-15,75*,12*,0.74,9,12*,8,5.6*,6
CNC[C@H](CC1CCCCC1)NC[C@H](CO)NCCc1cccc(C(F)(F)F)c1,6,-36,0,x,1,-4,x,x,x
COc1cc(C2C(C(=O)c3cc4ccccc4o3)=C(O)C(=O)N2c2cc(C)on2)cc(OC)c1OC (stereo not drawn),4,4,2,x,0,0,x,x,x
CC(=NNC(=O)C(NC(=O)c1ccccc1)C(C)C)c1ccccc1 (stereo not drawn),x,x,x,0.76,x,x,x,x,x
Cc1c(Cl)cccc1NC(=S)NCc1ccccc1Cl,20,-24,18*,0.69,5,5,17*,23*,18
CCn1cc(C(=O)O)c(=O)c2cc(F)c(N3CCN(S(=O)(=O)c4ccc(NC(=O)OC)cc4)CC3)cc21,7,4,37*,0.061*,4,18*,101*,29*,100*
Clc1ccc(OCc2cn3cccnc3n2)c2ncccc12,-11,8,x,0.66,2,x,x,x,x
Cc1cc(C(=O)N2CCN(c3cc(Cl)ccc3C)CC2)on1,-5,-5,127*,0.67,1,-3,5,0,-1
CC1(C)OC(=O)C(=NNc2ccccc2)C(=O)O1,-3,-1,3,x,1,-3,x,x,x
O=S(=O)(Nc1cccc2ncccc12)c1cccs1,2,95*,18*,0.68,x,4,7,5.2*,0
CCC(=O)N1CCN(c2cc3c(cc2F)c(=O)c(C(=O)O)cn3CC)CC1,30,-10,97*,0.069*,8,70*,100*,8.4*,98*
CCCCNC(=O)O[C@H]1C[C@@H]2CCN3C(=O)CCC[C@H]([C@H]1CC)[C@H]23,-10,-7,15*,x,3,2,-2,1,-4
Cc1ccc(C(=O)NN=Cc2ccc(-c3ccc(Cl)cc3)o2)cn1,x,x,x,0.66,x,x,x,x,x
Nc1ccc2c(c1)N1CCN=C1S2,-11,7,2,0.64,2,3,x,x,x
SMILES,Tat export inh,Calb FLC,AddAB inh,E coli growth-1,phage Ecoli inh,E coli growth-2,AddAB conf,RecBCD counter,Bact viability
COC(=O)c1cc(=O)n(CCc2ccccc2)c(=Nc2ccc(F)cc2)s1,4,-7,99*,0.79,2,99*,0,1,-2
O=Nc1c2nc3ccccc3n(O)c-2c2ccccc12,4,3,14*,0.56,6,20*,32*,8.1*,17
CC(C)COc1ccc(S(=O)(=O)n2cc(F)c(=O)[nH]c2=O)cc1,-4,3,13*,0.67,7,7,4,2,4
CCn1cc(C(=O)O)c(=O)c2cc(F)c(NN=Cc3ccccc3)cc21,x,x,x,0.66,x,x,x,x,x
CCc1cc(C(=O)NNC(=S)Nc2cccc(C)c2)cs1,3,u,-4,0.67,-1,-4,x,x,x
CCc1ccc(NC(=O)CC2C(=O)N(c3cccc(C)c3)C(=O)N2C2CC2)cc1 (stereo not drawn),-10,2,99*,0.78,4,53*,0,0,-2
Cc1ccc(S(=O)(=O)N/N=C\c2ccc([N+](=O)[O-])o2)cc1,-5,-5,18*,x,7,13*,102*,9.5*,54*
COc1ccccc1CNC(=O)c1cc(S(=O)(=O)N2CCCC2)cn1C,-3,-9,100*,0.71,4,99*,-3,0,-2
O=C(COC(=O)Cc1n[nH]c(=O)c2ccccc12)Nc1c(Cl)cccc1C(F)(F)F,-3,0,56*,0.61,7,27*,-1,0,-2
C(=NN1CCN(C2c3ccccc3-c3ccccc32)CC1)c1cccnc1,x,x,x,0.75,x,x,x,x,x
CCn1cc(C(=O)NN)c(=O)c2cc(F)c(N3CCN(C)CC3)cc21,-3,13,18*,0.55,3,16*,47*,-1,29*
COc1cccc(Cn2nnc(C(=O)NCc3ccc(F)cc3)c2N)c1,-4,7,21*,0.74,4,9,1,0,-4
CCOCCCNC(=O)Cn1cc2c(n1)CCCC2,2,-3,14*,0.71,1,4,-2,1,-2
O=C(/C=C/c1ccccc1)c1ccc2c(c1)OCO2,-6,1,-1,0.61,1,2,x,x,x
COC(=O)c1sccc1OCc1cccc(OC)c1,3,21,3,0.68,5,0,x,x,x
COc1ccc2c(c1)[n+](=O)c(C(C)=O)c(C)n2[O-],3,-5,1,0.69,1,0,x,x,x
COC(=O)C=Cc1cnc[nH]1,x,x,x,0.64,x,x,x,x,x
NC(=O)c1c(NC(=O)c2ccc([N+](=O)[O-])o2)sc2c1CCCC2,3,0,23*,0.64,9,18*,98*,8.8*,28*
CCc1ccc(C(=O)/C=C/Nc2ccc(S(=O)(=O)Nc3onc(C)c3C)cc2)cc1,4,14,14*,0.67,7,4,-1,3,2
